Where “and” joins values, the source holds several entries; their conditions need not be identical. Equal values may be shown once. Inconclusive results are not listed. A structure can be active in one record and inactive in another. Calls of active or inactive are those of the source.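 The calls were made as follows, unless noted: active = normalized viability below 100% at a tested concentration; inactive = the rest.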
Tests used:
[1] = growth inhibition of DIPG cells – cell-based, MIPE5.0 library, qHTS (AID 1347068; cut-off not given, nearly all actives have IC50 up to about 30 µM); conditions: SU-DIPG-XXV viability
[2] = compounds altering HSF1 focus formation in cells – imaging, Selleck Cancer Library (AID 1347162; in the data active = plate-normalised HSF1 focus index below about 0.46); conditions: human cells, HSF1 nuclear foci imaging, at 10 µM; SSMD: measured here: HSF1 foci SSMD mean; cell count: measured here: cell number; plate-normalised HSF1 focus index: stronger effect = lower value
[3] = drug combination growth inhibition, ovarian cancer – cell-based, oncology-focused library, rucaparib conditional, profiling panel (AID 1508598); conditions: patient-derived ovarian cancer cells, CellTiter-Glo viability, 144 h, stronger effect = lower value
[4] = growth inhibition, single agent or in combination, cell-based, chromothripsis tumors, cisplatin or BGB combos (AID 1671449; in the data active = inhibition above about 80%;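 also: cells exposed for 96 hours; 0% = vehicle DMSO and 100% = killing by high DMSO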); conditions: LFS_MB_P medulloblastoma cells
[5] = growth inhibition, single agent and combos, cell-based, chromothripsis tumors, cisplatin or BGB combos (AID 1671450; in the data active = inhibition above about 80%;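 also: cells exposed to compound for four days; 0% = vehicle DMSO and 100% = cell killing by high DMSO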); conditions: HDN33 neuroblastoma cells, stronger effect = higher value
[6] = growth inhibition, single agents and combos, ICB984, cell-based, cisplatin or BGB combos, synergistic combos for chromothripsis tumors (AID 1671451; call rule not given here;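 also: cells exposed for 96 hours before readout; 0% = vehicle DMSO and 100% = killing by high DMSO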); conditions: ICB984 medulloblastoma cells, drug combinations, stronger effect = higher value
[7] = growth inhibition, single agents and combos, HTB85, cell-based, BGB or cisplatin IC20 combos, synergistic combos for chromothripsis tumors (AID 1671453; in the data active = inhibition above about 80%;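 also: cells exposed for 96 hours before readout; 0% = vehicle DMSO and 100% = high DMSO killing control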); conditions: HTB85 osteosarcoma cells, drug combinations, stronger effect = higher value
[8] = growth inhibition, MDA-MB-436, cell-based, BGB or cisplatin combos, synergistic combos for chromothripsis tumors (AID 1671458; call rule not given here;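 also: cells exposed for 96 hours; 0% = vehicle DMSO and 100% = killing by high DMSO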); conditions: MDA-MB-436 breast carcinoma growth inhibition, drug combinations, stronger effect = higher value
[9] = BT084 cell growth, single and combined drugs, ICGC_MB145, cisplatin and BGB IC40 combos (AID 1671461; in the data active = inhibition above about 80%;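 also: cells exposed to drugs for 96 hours; 0% = vehicle DMSO and 100% = high DMSO full killing control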); conditions: BT084 medulloblastoma cells, drug combinations, stronger effect = higher value
[10] = RCMB18 cell growth, single agent and combined, cisplatin and BGB IC40 combos (AID 1671462; in the data active = inhibition above about 80%;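 also: cells exposed to compound for four days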); conditions: RCMB18 medulloblastoma cells, stronger effect = higher value
[11] = CRL1545 cell growth, single agent and combined, cisplatin and BGB IC20 combos (AID 1671464; in the data active = inhibition above about 80%;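 also: cells exposed to compound for 96 hours before readout; 0% = vehicle DMSO and 100% = high DMSO killing control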); conditions: CRL1545 osteosarcoma cells, stronger effect = higher value
[12] = measured here: with BGB IC20 combination, at 0.5 µM
[13] = measured here: with cisplatin IC20 combination, at 0.5 µM

Compound: CNC(=O)[C@@H](NC(=O)[C@H](CC(C)C)[C@H](O)C(=O)NO)C(C)(C)C
- outcome [1]: inactive
- SSMD [2]: 3.3
- cell count [2]: 6770
- plate-normalised HSF1 focus index [2]: 1.2 (inactive)

Compound: C/C(=C\C(=O)Nc1ccccc1C(=O)O)c1ccc2ccccc2c1
- SSMD [2]: 2.21 and 1.02
- cell count [2]: 7410 and 6940
- plate-normalised HSF1 focus index [2]: 1.08 (inactive) and 1.06 (inactive)
- viability ([3]; at 0.000305 µM, OCI-C5x cells, with rucaparib 10 µM, 100% = cells with rucaparib alone): 89.1% (active)
- viability ([3]; at 0.000305 µM, OCI-C5x cells, without rucaparib): 109% (inactive)
- viability ([3]; at 0.000305 µM, OCI-P5x cells, with rucaparib 20 µM, 100% = cells with rucaparib alone): 107% (inactive)
- viability ([3]; at 0.000305 µM, OCI-P5x cells, without rucaparib): 103% (inactive)
- viability ([3]; at 0.00122 µM, OCI-C5x cells, with rucaparib 10 µM, 100% = cells with rucaparib alone): 102% (inactive)
- viability ([3]; at 0.00122 µM, OCI-C5x cells, without rucaparib): 107% (inactive)
- viability ([3]; at 0.00122 µM, OCI-P5x cells, with rucaparib 20 µM, 100% = cells with rucaparib alone): 96.8% (active)
- viability ([3]; at 0.00122 µM, OCI-P5x cells, without rucaparib): 101% (inactive)
- viability ([3]; at 0.00488 µM, OCI-C5x cells, with rucaparib 10 µM, 100% = cells with rucaparib alone): 92.9% (active)
- viability ([3]; at 0.00488 µM, OCI-C5x cells, without rucaparib): 110% (inactive)
- viability ([3]; at 0.00488 µM, OCI-P5x cells, with rucaparib 20 µM, 100% = cells with rucaparib alone): 112% (inactive)
- viability ([3]; at 0.00488 µM, OCI-P5x cells, without rucaparib): 103% (inactive)
- viability ([3]; at 0.0195 µM, OCI-C5x cells, with rucaparib 10 µM, 100% = cells with rucaparib alone): 111% (inactive)
- viability ([3]; at 0.0195 µM, OCI-C5x cells, without rucaparib): 111% (inactive)
- viability ([3]; at 0.0195 µM, OCI-P5x cells, with rucaparib 20 µM, 100% = cells with rucaparib alone): 106% (inactive)
- viability ([3]; at 0.0195 µM, OCI-P5x cells, without rucaparib): 112% (inactive)
- viability ([3]; at 0.0781 µM, OCI-C5x cells, with rucaparib 10 µM, 100% = cells with rucaparib alone): 95.3% (active)
- viability ([3]; at 0.0781 µM, OCI-C5x cells, without rucaparib): 104% (inactive)
- viability ([3]; at 0.0781 µM, OCI-P5x cells, with rucaparib 20 µM, 100% = cells with rucaparib alone): 109% (inactive)
- viability ([3]; at 0.0781 µM, OCI-P5x cells, without rucaparib): 113% (inactive)
- viability ([3]; at 0.313 µM, OCI-C5x cells, with rucaparib 10 µM, 100% = cells with rucaparib alone): 94.4% (active)
- viability ([3]; at 0.313 µM, OCI-C5x cells, without rucaparib): 111% (inactive)
- viability ([3]; at 0.313 µM, OCI-P5x cells, with rucaparib 20 µM, 100% = cells with rucaparib alone): 109% (inactive)
- viability ([3]; at 0.313 µM, OCI-P5x cells, without rucaparib): 110% (inactive)
- viability ([3]; at 1.25 µM, OCI-C5x cells, with rucaparib 10 µM, 100% = cells with rucaparib alone): 95.9% (active)
- viability ([3]; at 1.25 µM, OCI-C5x cells, without rucaparib): 108% (inactive)
- viability ([3]; at 1.25 µM, OCI-P5x cells, with rucaparib 20 µM, 100% = cells with rucaparib alone): 116% (inactive)
- viability ([3]; at 1.25 µM, OCI-P5x cells, without rucaparib): 118% (inactive)
- viability ([3]; at 5 µM, OCI-C5x cells, with rucaparib 10 µM, 100% = cells with rucaparib alone): 89.8% (active)
- viability ([3]; at 5 µM, OCI-C5x cells, without rucaparib): 98.2% (active)
- viability ([3]; at 5 µM, OCI-P5x cells, with rucaparib 20 µM, 100% = cells with rucaparib alone): 119% (inactive)
- viability ([3]; at 5 µM, OCI-P5x cells, without rucaparib): 117% (inactive)
- inhibition ([4]; at 0.5 µM, stronger effect = higher value): 102% (active) and -1.28% (inactive)
- inhibition ([4]; measured here: combination with BGB IC20, at 0.005 µM): 9.03% and -7.31%
- inhibition ([4]; measured here: combination with BGB IC40, at 0.005 µM): -18.4% and -24.9%
- inhibition ([4]; measured here: combination with BGB IC40, at 0.05 µM): 19.3% and -24.1%
- inhibition ([4]; measured here: combination with cisplatin, at 0.5 µM, stronger effect = higher value): 113% and 3.01%
- inhibition ([4]; measured here: combination with cisplatin, at 5 µM, stronger effect = higher value): 13.4% and -26.4%
- inhibition ([5]; BGB combo, at 5 µM): -23.7% and -49.5%
- inhibition ([5]; at 0.5 µM): -19.3% (inactive) and -46.7% (inactive)
- inhibition ([5]; cisplatin combo, at 5 µM): -7.72% and -22.6%
- inhibition [5, 12]: -14.6% and -44.4%
- inhibition [5, 13]: -15.2% and -49.7%
- inhibition ([5]; single agent, at 5 µM): -14% and -26%
- inhibition ([6]; BGB IC20 combo, at 0.005 µM): -36.5% and -10.3%
- inhibition ([6]; BGB IC40 combo, at 0.005 µM): 5.4% and -31%
- inhibition ([6]; BGB IC40 combo, at 0.05 µM): -10.6% and -21.5%
- inhibition ([6]; at 0.5 µM): -6.99% (inactive) and -24.5% (inactive)
- inhibition ([6]; cisplatin combo, at 0.05 µM): -10.6% and -25.9%
- inhibition ([6]; cisplatin combo, at 0.5 µM): -7.39% and -29.2%
- inhibition ([6]; cisplatin combo, at 5 µM): 6.72% and -34%
- inhibition ([6]; measured here: 5 uM single agent, at 5 µM): -9.64% and -30.6%
- inhibition ([7]; at 0.5 µM): -22.4% (inactive) and -26.8% (inactive)
- inhibition ([7]; measured here: with BGB IC20, at 0.5 µM): -27.7% and -32.5%
- inhibition ([7]; measured here: with BGB IC20, at 5 µM): -14.9% and -24.4%
- inhibition ([7]; measured here: with cisplatin IC20, at 0.5 µM): -22.7% and -28.1%
- inhibition ([7]; measured here: with cisplatin IC20, at 5 µM): -19.8% and -17.3%
- inhibition ([7]; single agent, at 5 µM): -20.6% and -16.3%
- inhibition ([8]; at 0.5 µM): -3.17% (inactive) and -21% (inactive)
- inhibition ([8]; measured here: BGB combination, at 0.5 µM): -3.42% and -32.5%
- inhibition ([8]; measured here: BGB combination, at 5 µM): -2.03% and -11.9%
- inhibition ([8]; measured here: cisplatin combination, at 0.5 µM): -4.64% and -12.8%
- inhibition ([8]; measured here: cisplatin combination, at 5 µM): -4.62% and -6.3%
- inhibition ([9]; at 0.5 µM): -6.83% (inactive) and -5.19% (inactive)
- inhibition ([9]; cisplatin combination, at 0.5 µM): -15% and -25.6%
- inhibition ([9]; cisplatin combination, at 5 µM): -24.9% and -2.65%
- inhibition ([9]; measured here: BGB IC40 combination 0.05 uM, at 0.05 µM): -17.8% and 7.75%
- inhibition ([9]; single agent, at 5 µM): 11.2% and -10.1%
- inhibition ([10]; at 0.5 µM): -1.42% (inactive) and -24.1% (inactive)
- inhibition ([10]; cisplatin combo, at 5 µM): 5.73% and -10.2%
- inhibition ([10]; measured here: BGB IC40 combination, at 0.05 µM): -5.49% and -16.6%
- inhibition ([10]; measured here: combination with cisplatin, at 0.5 µM): -31.4% and -50.1%
- inhibition ([10]; single agent, at 5 µM): -4.52% and -12.1%
- inhibition ([11]; at 0.5 µM): -35.2% (inactive) and -65.1% (inactive)
- inhibition [11, 12]: -24.4% and -56.6%
- inhibition [11, 13]: -40.6% and -72.1%
- inhibition ([11]; single agent, at 0.05 µM): -15.5% and -44.7%
- inhibition ([11]; single agent, at 5 µM): -12.5% and -53.7%
